Laboratory results from PubChem BioAssay (EPA / NIEHS).
The source made the active and inactive calls. How the source made its calls: active means hit-call score of the fitted dose curve at least 0.9, where 1 is the maximum; inactive means score below 0.9.

The compounds below were run against Estrogen receptor (Homo sapiens) (UniProt P03372) (assay: OT_ERa_GFPERaERE_0480: Odyssey Thera (OT) 8-hour HeLa Transcription Induction Assay for Estrogen Receptor (AID 2283381)).
Estrogen receptor (Homo sapiens), sequence (P03372 whole entry, looked up): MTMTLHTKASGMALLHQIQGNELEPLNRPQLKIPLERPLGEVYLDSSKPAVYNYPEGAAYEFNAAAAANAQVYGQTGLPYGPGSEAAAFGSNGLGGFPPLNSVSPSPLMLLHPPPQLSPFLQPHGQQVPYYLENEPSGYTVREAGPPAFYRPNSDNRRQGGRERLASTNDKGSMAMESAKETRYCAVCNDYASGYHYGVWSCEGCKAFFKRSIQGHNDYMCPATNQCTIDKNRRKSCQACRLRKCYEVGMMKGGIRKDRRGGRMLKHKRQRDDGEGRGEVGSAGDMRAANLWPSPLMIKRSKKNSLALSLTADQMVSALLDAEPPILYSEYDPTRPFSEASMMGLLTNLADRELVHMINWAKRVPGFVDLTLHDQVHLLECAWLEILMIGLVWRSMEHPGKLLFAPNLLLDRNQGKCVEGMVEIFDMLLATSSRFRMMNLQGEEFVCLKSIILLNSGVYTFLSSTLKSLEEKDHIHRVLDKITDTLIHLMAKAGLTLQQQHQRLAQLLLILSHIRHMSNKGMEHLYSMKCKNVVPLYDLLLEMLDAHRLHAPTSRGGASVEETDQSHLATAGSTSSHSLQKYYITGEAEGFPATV
Protocol: OT_ERa_GFPERaERE_0480 is a cell-based, single-readout assay that uses HeLa, a human cervix cell line, with measurements taken at 8 hours after chemical dosing in a 384-well plate.OT_ERa_GFPERaERE_0480 is one of one assay component(s) measured or calculated from the OT_ERa_GFPERaERE_0480 assay. It is designed to make measurements of fluorescent protein induction, a form of inducible reporter, as detected with optical microscopy: fluorescence microscopy signals by Microscopy technology.Data from the assay component OT_ERa_GFPERaERE_0480 was analyzed into 1 assay endpoint. This assay endpoint, OT_ERa_EREGFP_0480, was analyzed in the positive analysis fitting direction relative to DMSO as the negative control and baseline of activity. Using a type of inducible reporter, measures of receptor for gain-of-signal activity can be used to understand the reporter gene at the pathway-level as they relate to the gene ESR1. Furthermore, this assay endpoint can be referred to as a primary readout, because the performed assay has only produced 1 assay endpoint. To generalize the intended target to other relatable targets, this assay endpoint is annotated to the nuclear receptor intended target family, where the subfamily is steroidal.
All assay endpoints are quantified using high content image analysis algorithms.
In the case of `CC/C=C\CCOC(C)=O`, the outcome is reported as “inactive”.
With `CCCCCCOC(=O)c1ccccc1O` the outcome was “inactive”.
For `CCCCOc1ccc(N)cc1`, the outcome was “inactive”.
With `COC(=O)C1CCC(C(=O)OC)CC1` (stereo not drawn) the outcome was “inactive”.
With `CNC(=S)NC` the outcome was “inactive”.
`CCN(Cc1cccc(S(=O)(=O)O)c1)c1ccc(C(=C2C=CC(=[N+](CC)Cc3cccc(S(=O)(=O)O)c3)C=C2)c2ccc(O)cc2S(=O)(=O)[O-])cc1` was tested, and the outcome was “inactive”.
`CCCCC(CC)COP(=O)(O)OCC(CC)CCCC` (stereo not drawn) was tested, and the outcome was “inactive”.
In the case of `OC[C@@H](O)[C@@H](O)[C@H](O)[C@@H](O)CO`, the outcome is reported as “inactive”.
For `CC(C)OC(=O)c1ccccc1C(=O)OC(C)C`, the outcome was “inactive”.
With `[Co]` the outcome was “inactive”.
`CC(CCl)OP(=O)(OC(C)CCl)OC(C)CCl` (stereo not drawn) was tested, and the outcome was “inactive”.
With `O=C(OCCOCCOCCOC(=O)c1ccccc1)c1ccccc1` the outcome was “inactive”.
In the case of `C#C[C@]1(O)CC[C@H]2[C@@H]3CCc4cc(OC)ccc4[C@H]3CC[C@@]21C`, the AC50 is reported as 0.0277 µM (active).
In the case of `C(=C(c1ccccc1)c1ccccc1)c1ccccc1`, the AC50 is reported as 1.61 µM (active).
For `CCCCCCOC(=O)c1ccccc1`, the outcome was “inactive”.
For `c1ccc(B(c2ccccc2)c2ccccc2)cc1`, the outcome was “inactive”.
`O=S(=O)(O)c1ccc2ccccc2c1` was tested, and the outcome was “inactive”.
In the case of `CN(C)Cc1ccccc1O`, the outcome is reported as “inactive”.
For `CCCCCCC(C)OC(=O)CCCCC(=O)OC(C)CCCCCC` (stereo not drawn), the outcome was “inactive”.
With `C1COCCN1` the outcome was “inactive”.
With `CC(Cc1ccc(O)c(O)c1)C(C)Cc1ccc(O)c(O)c1` (stereo not drawn) the AC50 was 11.9 µM (active).
`Cc1cc(C)cc(O)c1` was tested, and the outcome was “inactive”.
In the case of `Cc1ccc(S(=O)(=O)NCl)cc1`, the outcome is reported as “inactive”.
